Measurements from PubChem BioAssay (NCATS).
Results filed as inconclusive are left out. Where a call stands in place of a potency, no number is given. Some structures have more than one record in an assay (separate samples or runs), and their calls can disagree. Activity calls are given as the source filed them. Unless noted, the call rests on the fitted dose curve; in most records, active means well fitted curve in the direction sought with a large enough effect; inconclusive means small, poorly fitted or top-dose-only effect, or another doubt; inactive means no such curve, though single readings can be large; an effect the other way counts as inactive or inconclusive.

Legend:
[1] = qHTS for Inhibitors of Plasmodium falciparum (DD2) proliferation (AID 504314);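 further: parasite DNA measured by SYBR Green fluorescence after red cell lysis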
How it was run: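 Erythrocytes infected with P. falciparum (0.3% parasitemia, 2.5% hematocrit final) were incubated with compounds for 72 h at 37C, 5% CO2. Parasite DNA was detected by SYBR Green I fluorescence after saponin/Triton lysis, normalized to artemisinin (0.29 uM) and DMSO controls.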

[2] = qHTS for Inhibitors of Plasmodium falciparum (GB4) proliferation (AID 504315); further: nearly all actives have a fitted effect of over 50% in size
How it was run: (§1)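 Erythrocytes infected with P. falciparum line (0.3% parasitemia, 2.5% hematocrit final) incubated with compounds 72 h at 37 °C, 5% CO2; SYBR Green lysis buffer added, fluorescence read next day. Normalized to 0.29 uM artemisinin and DMSO.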

[3] = qHTS for Inhibitors of Plasmodium falciparum (7G8) proliferation (AID 504316); further: series mostly up to about 6.7 µM; nearly all actives have a fitted effect of over 65% in size
How it was run: as §1

[4] = qHTS for Inhibitors of Plasmodium falciparum (HB3) proliferation (AID 504318); further: nearly all actives have a fitted effect of over 60% in size
How it was run: as §1

[5] = qHTS for Inhibitors of Plasmodium falciparum (CP250) proliferation (AID 504320)
How it was run: as §1

[6] = molecular target: Atrial natriuretic peptide receptor 1 (Homo sapiens) (UniProt P16066); test: Natriuretic polypeptide receptor (hNpr1) antagonism - Pilot CMLD screen (AID 1347052; calls by dose curve;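 further: cGMP level read as GloSensor luciferase luminescence after agonist stimulation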; further: potency means the concentration at half of the fitted maximal effect)
Chain of Atrial natriuretic peptide receptor 1 (Homo sapiens) (P16066 whole entry, looked up): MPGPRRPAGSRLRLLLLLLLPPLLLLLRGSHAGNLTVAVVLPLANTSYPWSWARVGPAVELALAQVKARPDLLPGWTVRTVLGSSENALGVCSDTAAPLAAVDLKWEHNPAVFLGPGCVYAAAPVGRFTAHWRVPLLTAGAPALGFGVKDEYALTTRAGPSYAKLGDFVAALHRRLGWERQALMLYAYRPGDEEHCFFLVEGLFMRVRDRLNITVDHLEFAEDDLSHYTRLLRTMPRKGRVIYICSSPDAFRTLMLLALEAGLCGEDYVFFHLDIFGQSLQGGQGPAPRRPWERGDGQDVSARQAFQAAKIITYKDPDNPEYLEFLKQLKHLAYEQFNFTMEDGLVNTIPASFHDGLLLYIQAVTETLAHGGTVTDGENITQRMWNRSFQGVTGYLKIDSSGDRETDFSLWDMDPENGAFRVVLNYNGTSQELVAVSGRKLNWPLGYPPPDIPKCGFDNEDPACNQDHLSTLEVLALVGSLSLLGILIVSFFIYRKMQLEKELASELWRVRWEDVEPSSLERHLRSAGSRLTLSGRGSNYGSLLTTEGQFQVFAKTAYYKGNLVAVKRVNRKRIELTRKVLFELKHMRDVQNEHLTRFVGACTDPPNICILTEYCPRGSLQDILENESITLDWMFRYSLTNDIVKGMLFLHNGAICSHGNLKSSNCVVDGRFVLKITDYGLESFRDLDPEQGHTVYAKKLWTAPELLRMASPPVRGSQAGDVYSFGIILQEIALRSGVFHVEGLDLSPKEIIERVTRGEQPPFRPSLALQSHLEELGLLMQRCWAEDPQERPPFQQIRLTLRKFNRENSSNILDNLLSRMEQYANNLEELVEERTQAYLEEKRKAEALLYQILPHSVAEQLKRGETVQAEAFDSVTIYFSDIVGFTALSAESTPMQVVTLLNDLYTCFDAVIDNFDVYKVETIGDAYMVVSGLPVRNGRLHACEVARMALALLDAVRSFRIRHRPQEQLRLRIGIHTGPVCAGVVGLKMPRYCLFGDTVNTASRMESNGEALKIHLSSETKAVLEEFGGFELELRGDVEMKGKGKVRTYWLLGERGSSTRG

SMILES	Potency [1]	Potency [2]	Potency [3]	Potency [4]	Potency [5]	Potency [6]	activity, negative = inhibition [1]
CCN1C(=NCC(C)C)N[C@H](c2ccccc2)[C@H](C(=O)OC)[C@H]1C	inactive	inactive	inactive	inactive	inactive	inactive	
COC(=O)C1=C(C(=O)OC)[C@@H]2N(Cc3ccccc3)c3ccccc3[C@@]23C[C@@H](C(=O)OC)N(C(=O)c2cccs2)C3=N1		inactive	inactive	inactive	inactive	inactive	-0.326% [at 1.12 µM] (inactive)
CCOC(=O)NN=C1C[C@@H](O)[C@@H](O)[C@@H]2[C@H]3C(=O)N(c4ccc(F)cc4F)C(=O)[C@@H]3CC[C@H]12	inactive	inactive	inactive	inactive	inactive	inactive	
CCOC(=O)C(c1ccc(OC)c(OC)c1)C1c2ccccc2C=C(C)N1C(=O)OC (stereo not drawn)		inactive	inactive	inactive	inactive	inactive	-0.0023% [at 1.12 µM] (inactive)
C=CCOC(=O)N[C@H](c1cccc(C(F)(F)F)c1)C(C(C)=O)C(C)=O	inactive	inactive	inactive	inactive	inactive	inactive	
C=CC1=C2C=C(C3CC3)N(Cc3ccc4c(c3)OCO4)C=C2C(=O)C(C)(OC(=O)c2ccco2)C1=O (stereo not drawn)		inactive	inactive	inactive	inactive	inactive	4.05% [at 1.12 µM] (inactive)
C=C(C)CO[C@H]1C=C[C@@H](c2ccccc2)O[C@H]1CO	inactive	inactive	inactive	inactive	inactive	inactive	
COC1=C[C@H](C(=O)NCc2ccc(Cl)cc2)C(C)C(c2ccccc2)CC1=O (stereo partly drawn)	inactive	inactive	inactive	inactive	inactive	inactive	
O=C(NN=C1C[C@@H](O)[C@H](O)[C@H]2[C@@H]3C(=O)N(C[C@@H]4CCCO4)C(=O)[C@@H]3CC[C@H]12)OCc1ccccc1	inactive	inactive	inactive	inactive	inactive	inactive	
CCN1C(=NCCc2cccnc2)N[C@H](CCc2ccccc2)[C@H](C(=O)OC)[C@H]1C	inactive	inactive	inactive	inactive	inactive	inactive	
CCN1C(=O)[C@H]2[C@H]3C(=CC[C@@H]2C1=O)C1(OCCCO1)[C@@H]1O[C@H]1[C@H]3O	inactive	inactive	inactive	inactive	inactive	inactive	
COCCN1C(=O)NC(c2cccc(F)c2)C(C(=O)OC)=C1C (stereo not drawn)	inactive	inactive	inactive	inactive	inactive	inactive	
COC(=O)N[C@@H](c1cccc(C)c1)[C@@H](C)[N+](=O)[O-]	inactive	inactive	inactive	inactive	inactive	inactive	
CCCCCCCC#Cc1ccccc1C=NS(=O)c1ccc(C)cc1 (stereo not drawn)	inactive	inactive	inactive	inactive	inactive	inactive	
CCCCc1nc2c(c3c1C[C@H](C)OC3)CN(C(=O)Cc1cccs1)CC2	inactive	inactive	inactive	inactive	inactive	inactive	
C=C(CCN1C=C(C(C)=O)C(c2ccccc2)NC1=O)c1ccccc1 (stereo not drawn)	inactive	inactive	inactive	inactive	inactive	inactive	
CCN1C(=O)N[C@@H](c2cccc(C(F)(F)F)c2)[C@H](C(C)=O)[C@H]1C	inactive	inactive	inactive	inactive	inactive	inactive	
COC(=O)CCCC1=CC2=CC(=O)C(C)(OC(=O)c3cccs3)C(=O)C2=CN1CCN1CCOCC1 (stereo not drawn)	inactive	inactive	inactive	inactive	inactive	inactive	
C=CCOC(=O)N[C@@H](c1cccs1)C(C(C)=O)C(C)=O	inactive	inactive	inactive	inactive	inactive	inactive	
CC(=O)C1=C(C)N(Cc2ccccc2)C(=O)NC1c1cccs1 (stereo not drawn)	inactive	inactive	inactive	inactive	inactive	inactive	
COCCN1C(=O)NC(c2ccco2)C(C(=O)OC)=C1C (stereo not drawn)	inactive	inactive	inactive	inactive	inactive	inactive	
CC(C)=CCN1C(=O)C2(CC(C)=C[C@@H](C)O2)c2c(Br)cccc21 (stereo partly drawn)	inactive	inactive	inactive	inactive	inactive	inactive	
CCOC(=O)CN1C(=O)NC(c2cccs2)C(C(=O)OC)=C1C (stereo not drawn)	inactive	inactive	inactive	inactive	inactive	inactive	
C=CCOC(=O)NC(CC(=Nc1ccc(OC)cc1)C(=O)OC)c1ccccc1 (stereo not drawn)	inactive	inactive	inactive	inactive	inactive	inactive	
COC(=O)CCCC1=CC2=CC(=O)C(C)(OC(=O)c3cccs3)C(=O)C2=CN1C1CCCCC1 (stereo not drawn)	inactive	inactive	inactive	inactive	inactive	inactive	
CCOC(=O)CN1C(=O)[C@@]2(C[C@@H](C)C[C@@H](C)O2)c2ccccc21	inactive	inactive	inactive	inactive	inactive	inactive	
COC(=O)[C@H]1[C@@H](c2ccccc2)NC(=O)N(Cc2ccccc2)[C@@H]1C	inactive	inactive	inactive	inactive	inactive	inactive	

SMILES	Potency [1]	Potency [2]	Potency [3]	Potency [4]	Potency [5]	Potency [6]	activity, negative = inhibition [1]
C=CCOC(=O)NC(c1ccc(F)c(F)c1)S(=O)(=O)c1ccc(Cl)cc1 (stereo not drawn)	inactive	inactive	inactive	inactive	inactive	inactive	
O=C1CCCC(C(C(=O)OCc2ccccc2)C(=O)OCc2ccccc2)C1 (stereo not drawn)	inactive	inactive	inactive	inactive	inactive	inactive	
CCN1C(=NCc2ccco2)N[C@@H](c2ccccc2)[C@H](C(=O)OC)[C@H]1C	inactive	inactive	inactive	inactive	inactive	inactive	
COCCN1C(=O)CC[C@@]23C1=NC(C(=O)OC)=C(C(=O)OC)[C@@H]2N(C)c1ccccc13	inactive	inactive	inactive	inactive	inactive	inactive	
COC(=O)CCCC1=CC2=C(c3ccccc3)C(=O)C(C)(OC(=O)C3CCCC3)C(=O)C2=CN1c1ccccc1 (stereo not drawn)	inactive	inactive	inactive	inactive	inactive	inactive	
C=CCC(Nc1ccc(OC)cc1)C(=O)OCC (stereo not drawn)	inactive	inactive	inactive	inactive	inactive	inactive	
CC[C@H](C)[C@@H](NC(=O)O[C@@H]1C(=O)c2ccc(OC)cc2O[C@H]1c1ccc2c(c1)OCO2)C(=O)OC	inactive	inactive	inactive	inactive	inactive	inactive	
COc1ccc2c(c1)CO[C@H]([C@H](O)CBr)[C@H]2C=Cc1ccccc1	inactive	inactive	inactive	inactive	inactive	inactive	
COC(=O)C1=C(C(=O)OC)[C@@H]2N(C)c3ccccc3[C@@]23C[C@@H](CO)N(C(=O)c2ccc(Br)cc2)C3=N1	inactive	inactive	inactive	inactive	inactive	inactive	
CCN1C(=S)NC(c2ccccc2)C(C(=O)OC)=C1C (stereo not drawn)	inactive	inactive	inactive	inactive	inactive	inactive	
COC(=O)C(C(=O)OC)C1c2ccccc2C=C(C2CC2)N1C(=O)OC (stereo not drawn)	inactive	inactive	inactive	inactive	inactive	531 nM (active) and inactive	
CC1(OC(=O)C2CCCC2)C(=O)C=C2C=C3CCCN3C=C2C1=O (stereo not drawn)		inactive	inactive	inactive	inactive	inactive	0.418% [at 1.12 µM] (inactive)
C#CCNC(=O)[C@H]1C=C(OC)C(=O)C[C@H]2c3ccccc3C[C@]12C	inactive	inactive	inactive	inactive	inactive	inactive	
COc1cccc([C@@H]2Oc3ccc(OC)cc3[C@H](O)[C@@H]2O)c1	inactive	inactive	inactive	inactive	inactive	inactive	
COC(=O)CCCC1=CC2=CC(=O)C(C)(OC(=O)c3cccs3)C(=O)C2=CN1C1CC1 (stereo not drawn)	inactive	inactive	inactive	inactive	inactive	inactive	
COC(=O)C1=C2C=CCCN2C(=O)NC1c1ccccc1 (stereo not drawn)	inactive	inactive	inactive	inactive	inactive	inactive	
CCCCCCCc1cc2ccccc2c2c(C(C)=O)c(-c3ccccc3)c(C(=O)OC)n12	inactive	inactive	inactive	inactive	inactive	inactive	
CC(=O)C1=C(C)N(Cc2ccccc2)C(=O)NC1c1ccco1 (stereo not drawn)	inactive	inactive	inactive	inactive	inactive	inactive	
CCN1C(=O)NC(c2cccc(F)c2)C(C(C)=O)=C1C (stereo not drawn)	inactive	inactive	inactive	inactive	inactive	inactive	
CC1(OC(=O)C2CCCC2)C(=O)C=C2C=C(c3ccsc3)N(C(CO)CO)C=C2C1=O (stereo not drawn)	inactive	inactive	inactive	inactive	inactive	inactive	
CC(CCC(=O)OC[C@H]1O[C@H](C#Cc2ccccc2)C=C[C@H]1Oc1ccc(C)cc1)=NOC[C@@H](O)[C@H]1O[C@@H]2OC(C)(C)O[C@H]2[C@@H]1O	inactive	inactive	inactive	inactive	inactive	inactive	
Cc1ccc(C(O)C2=CCCC2=O)cc1 (stereo not drawn)	inactive	inactive	inactive	inactive	inactive	inactive	
C=CCN1c2ccccc2[C@]23C[C@@H](C(=O)OC)N(C(=O)c4cccs4)C2=NC(C(=O)OC)=C(C(=O)OC)[C@H]13	inactive	inactive	inactive	inactive	inactive	inactive	
CCN(CC)CCCN=C1NC(c2cccc(C(F)(F)F)c2)C(C(=O)OC)=C(C)N1CC (stereo not drawn)	inactive	inactive	inactive	inactive	inactive	inactive	
C=C(CCN1C=C(C(=O)OCC)C(c2ccccc2)NC1=O)OC (stereo not drawn)	inactive	inactive	inactive	inactive	inactive	inactive	
COC(=O)[C@@]1(Cc2ccccc2-c2ccco2)C=C[C@H](C)[C@@H](c2ccccc2)N1C(=O)C(F)(F)F	inactive	inactive	inactive	inactive	inactive	inactive	
